Compound activity (PubChem BioAssay)
An excerpt weighted towards active compounds, which were near 4.1% of everything screened.
TRPM1 prom inh – inhibitors of MITF-dependent TRPM1 promoter reporter, primary screen, cell-based, SK-MEL-5, single point, luciferase; SK-MEL-5 TRPM1 promoter luciferase, 24 h; inhibition, % at 12.5 µM; actives 0.83% (n = 330,000); AID 488899, 2010;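 active = mean inhibition across replicates of 60% or more, whatever share of single replicates reaches that level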
TWEAK-Fn14 inh – inhibitors of TWEAK-Fn14 signaling, primary screen, luciferase reporter cells, uHTS | AID 1159606, 2016 | actives 2% (n = 360,000) | TWEAK-stimulated Fn14 reporter cells, luciferase luminescence, 8 h | inhibition, % at 10 µM; in the data active = inhibition above about 50%
LMP1 NFkB inh – EBV LMP1-driven NF-kappaB luciferase reporter inhibitors, primary screen, cell-based, luminescence, single point | actives 0.69% (n = 350,000) | inhibition, % at 12.5 µM | LMP1-induced NF-kappaB luciferase reporter cells; in the data active = inhibition above about 41%;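 note: 0% = neutral control wells and 100% = reference inhibitor control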
Shn3 inh set2 – reduction of Shn3 3'UTR firefly luciferase signal, primary screen, Schnurri-3 inhibitor project, cell-based, Clone20 osteoblasts, set 2; Clone20 osteoblast Shn3 3'UTR firefly luciferase, 24 h; inhibition, % at 12.5 µM; actives 0.52% (n = 360,000); AID 588674, 2011;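 active = mean inhibition of at least 75% with every replicate also reaching 75%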;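 note: 0% = median of neutral control wells and 100% = pilot-screen positive control compound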
Peg3 promoter – Peg3 promoter-driven luciferase inhibitors, primary screen, cell-based, HeLa, luciferase luminescence | HeLa PEG-Prom luciferase reporter, overnight | inhibition, % at 20 µM | actives 1.7% (n = 360,000) | AID 588405, 2011;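 active = inhibition of at least 50% at 20 µM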
TROY NFkB inh – inhibitors of TROY-driven NF-kB signaling, primary screen, Q293 LMP1-TROYcd cells, NF-kB luciferase, uHTS | Q293 LMP1-TROYcd NF-kB luciferase reporter, 4 h | inhibition, % at 10 µM | actives 0.98% (n = 360,000);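 active = compounds whose plate-normalised and pattern-corrected inhibition of the luciferase reporter signal at the single screening dose is 50% or more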
Starred values were filed as active, the others as inactive; nt = no result shown.

SMILES	TRPM1 prom inh	TWEAK-Fn14 inh	LMP1 NFkB inh	Shn3 inh set2	Peg3 promoter	TROY NFkB inh
CCCn1c(C(O)c2cc(OC)c(OC)c(OC)c2)nc2ccccc21 (stereo not drawn)	5.6	5.9	7.6	21.2	-5.6	-2.0
C(=N\Nc1nc2ccccc2[nH]1)/c1c[nH]c2ccccc12	-112.1	51.2*	-52.8	-2.1	-217.4	-24.8
Cc1ccc(Nc2nc(CSc3nnnn3C)cs2)cc1	-75.3	63.1*	-35.1	-10.3	-242.6	32.6
O=C1C(O)CCN1Cc1ccccc1 (stereo not drawn)	-2.0	9.5	2.6	10.1	7.1	9.9
O=C1C2C3C=CC(CO)(O3)C2C(=O)N1c1ccccc1-c1ccccc1 (stereo not drawn)	23.4	1.3	35.2	71.5	105.1*	-8.6
CCOc1ccc(-n2c(C)c(C(=O)O)c3cc(OC)ccc32)cc1	-12.2	40.1	2.0	0.7	-4.1	-15.3
O=C(CCCN1C(=O)/C(=C/c2ccccc2Cl)SC1=S)NNC(=O)c1ccccc1	8.3	70.0*	23.4	10.0	33.9	56.7*
Oc1cccc(CN2CCOCC2)c1O	7.7	18.8	-2.0	-12.3	10.0	0.7
O=S(=O)(Nc1cc(Cl)ccc1-n1cncn1)c1cc(Br)ccc1Br	17.5	46.4	12.6	30.2	34.6	58.4*
CN(C)CCCNc1ccc(-c2cc(Nc3cccc(Cl)c3)ncn2)cn1	4.5	-27.8	-3.5	-28.6	8.4	-25.0
CC(C)(CNC(=O)Cc1ccc(Br)cc1)N1CCOCC1	-1.5	9.8	-2.8	-31.8	23.9	-10.2
N#Cc1cc2cc3c(cc2nc1SCC(=O)N1CCCC1)OCCO3	-74.8	35.9	-31.8	-77.7	-276.5	50.6*
COc1ccc(/C=C2/SC(=S)N(CCC(=O)O)C2=O)cc1	61.2*	84.9*	32.5	52.0	18.9	39.1
O=C(NNC(=O)C(c1ccccc1)c1ccccc1)c1ccccn1	49.7	-92.8	25.9	93.4*	27.8	25.3
CCOC(=O)N1CCN(c2ccc(F)cc2[N+](=O)[O-])CC1	-6.0	3.8	-3.5	1.4	6.7	11.3
O=C(CNS(=O)(=O)c1ccccc1)N1CCc2ccccc2C1	-16.9	-4.4	-7.5	-1.4	-64.3	-37.5
Cc1cc(/C=C(\C#N)C(=O)N2CCOCC2)c(C)n1C1CCCC1	8.5	73.7*	20.1	-38.6	-64.9	73.7*
CC1(c2nnc(Cc3ccccc3)o2)CC(c2ccccc2Br)=NO1 (stereo not drawn)	6.9	-7.9	2.6	0.4	-15.6	-17.3
